Compounds with a hit are over-represented: about 3.6% of the library has one in this group of screens.
Pf apPOL inh: Pf-apPOL DNA polymerase inhibition; Recombinant Pf-apPOL, molecular beacon fluorescence, 1.5 h; inhibition, % at 10 µM; 210,000 compounds, 0.25% hits; AID 1794808
mHTT CaM bind: inhibitors of human mutant huntingtin-calmodulin interaction | P42858 | AlphaScreen His-mHTT/GST-CaM binding, luminescence | inhibition, % at 15 µM | 190,000 compounds, 3.6% hits | AID 1671202;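 also: 0% = both proteins with DMSO and 100% = one protein alone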
An asterisk follows results filed as active; i = inactive; · = no result shown. Rule as the data show it: active = inhibition above about 50%; inactive = the rest.

SMILES	Pf apPOL inh	mHTT CaM bind
CCCCNC(=O)c1cnn2c(C)c(Cc3ccc(Cl)cc3)c(C)nc12	-6	11
CC(C)C(=O)NCc1csc(C2CCN(C(=O)Cc3cccc(F)c3)CC2)n1	-14	1
CCN(CC)c1ccc(CN2CCSCC2)cc1	0	25
Fc1cc(F)cc(CN2CCc3nc(Nc4ccc5c(c4)OCO5)ncc3C2)c1	-1	73*
CN(C(=O)Cc1c[nH]c2ccccc12)C(C(=O)Nc1ccc2c(c1)OCO2)c1ccccc1 (configuration not stated)	-4	88*
O=C(NCCc1ccccc1)C1CC(=O)N(CCc2c[nH]c3ccc(Cl)cc23)C1 (configuration not stated)	-2	90*
CC(=O)N(Cc1nn(C)c2c1CN(S(=O)(=O)c1cccs1)CC2)c1ccccc1	0	12
CC1=C(C(=O)Nc2ccccn2)C(c2ccc(N(C)C)cc2)n2ncnc2N1 (configuration not stated)	-3	4
CCc1nc2c(NC(=O)c3ccc(C(F)(F)F)cc3)cccn2n1	0	54*
O=C(NCc1ccccc1)N1CC2CCCN2c2ccccc21 (configuration not stated)	0	83*
O=C1c2ccccc2NC(c2ccc(Cl)cc2)N1Cc1ccccc1 (configuration not stated)	16	-22
COc1ccc2c(=O)c(Oc3ccccc3Br)c(C(F)(F)F)oc2c1	9	4
Cc1n[nH]c(C)c1S(=O)(=O)N1CCc2c(c(-c3nc(-c4ccccc4)no3)nn2C)C1	-2	53*
O=C(NCCc1cccs1)C1Cc2ccccc2N2CCN(c3ccccc3)CC12 (configuration not stated)	-4	95*
O=S(=O)(c1ccc(Cl)c(Cl)c1Cl)n1nnc2ccccc21	-4	-8
Cc1ccc(C2CC(=O)C3=C(C2)Nc2ccccc2NC3c2ccc(C)s2)cc1 (configuration not stated)	-4	29
N#CC1=C(N)Oc2n[nH]c(-c3ccccn3)c2C1c1ccco1 (configuration not stated)	0	91*
CCOc1cccc(CNC(=O)C2c3ccccc3CC(=O)N2CC)c1 (configuration not stated)	0	-4
Cc1ccc(C2C(C#N)=C(N)OC3=C2C(=O)CCC3)o1 (configuration not stated)	-1	1
O=C(Cc1ccccc1F)N1CCC(COc2ccccc2C(=O)N2CCOCC2)CC1	-12	5
COc1ccc(C2C(C(=O)Nc3ccc4c(c3)OCO4)CC(=O)N2c2ccc(OC)cc2)cc1 (configuration not stated)	-8	12
Oc1cccnc1N=Cc1cc(I)cc(I)c1O	-1	90*
COc1ccc(CC(=O)NC2C3CC4CC(C3)CC2C4)cc1OC (configuration not stated)	-3	5
Cc1nc2nc(SCC(=O)NC3CCCC3)nn2c(C)c1Cc1ccccc1Cl	0	34
Cc1nn(-c2ccc(C(=O)NC3CC3)cc2)c2c1C(=O)CCC2	2	-5
SMILES	Pf apPOL inh	mHTT CaM bind
C=CCn1c(=N)n(CC(=O)c2ccc(Cl)c(Cl)c2)c2ccccc21	-4	-46
O=C(Cc1ccc(Cl)cc1)Nc1ccccc1NC(=O)Cc1ccc(Cl)cc1	3	-5
COc1cccc(CN2C[C@@]34C[C@@H](c5ccc(C(C)=O)cc5)[C@@H](C[C@@H]3S2(=O)=O)O4)c1	-4	13
Cc1cc(C)c(NC(=O)OCc2cccc3cccnc23)c(C)c1	-9	100*
COc1ccc(S(=O)(=O)NCc2ccc(S(N)(=O)=O)cc2)cc1	-5	-2
COc1cccc(CNC(=O)c2cccc(N3CCNC(c4ccccc4)C3)n2)c1 (configuration not stated)	-6	11
Cc1cc(C)cc(N2COc3cc4c(cc3C2)OCO4)c1	1	53*
Cc1ccc(-c2nc(C(=O)NC3CCN(Cc4ccccc4)CC3)cs2)n1C	-3	75*
Cc1c(O)ccc2c(=O)c(Oc3ccc(F)cc3)coc12	-7	0
Cc1ccc(C(=O)N2CCCn3cc(-c4cccc(C#N)c4)nc32)cc1	-3	24
COc1ccc(Cl)cc1N1CCN(C(C)C(=O)Nc2ccc(C)cc2)CC1 (configuration not stated)	0	99*
COc1cc(/C=C2\Sc3ccccc3C2=O)cc(Br)c1O	-2	59*
CCOc1ccccc1C(=O)NCCSc1c[nH]c2ccccc12	-4	35
Cc1ccccc1COc1ccc2c(c1)OC(=Cc1ccco1)C2=O	6	14
Cc1ccc2[nH]c3c(c2c1)CCCC3NCc1ccc(Cl)cc1 (configuration not stated)	-4	73*
CC1CCN(S(=O)(=O)c2ccc(C(=O)NCCOc3ccccc3)cc2)CC1	-1	3
O=C(O)CCC(=O)Nc1nc2n(n1)C(c1ccccc1)C=C(c1ccccc1)N2 (configuration not stated)	0	18
O=C(c1cc2cn(C3CC3)cc2s1)N1CCOCC1	-5	5
Cc1ccc(OCC(O)Cn2cnc3ccccc32)cc1 (configuration not stated)	9	6
O=C(Cn1cnc2ccccc2c1=O)NCCO	-3	-6
COc1ccc(C2=CC(c3cccs3)n3ncnc3N2)cc1 (configuration not stated)	-7	24
CCN1C(=O)NC(=O)/C(=C/c2cn(CCOc3ccccc3C)c3ccccc23)C1=O	-3	61*
CCc1ccc(N2C(=O)CC(Sc3nc4ccccc4s3)C2=O)cc1 (configuration not stated)	2	1
CC(=O)N1CCN(C2=Nc3ccccc3Oc3ccccc32)CC1	-2	19
COc1ccccc1N1CCN(C(=O)c2ccc(Cl)cc2[N+](=O)[O-])CC1	7	7
SMILES	Pf apPOL inh	mHTT CaM bind
Cc1cc(OCC(=O)NCC2CCCO2)ccc1Cl (configuration not stated)	0	-14
COc1ccc(C2CC(c3ccccc3Cl)Nc3nc(N)nn32)cc1OC (configuration not stated)	-6	26
COc1cc(/C=C(\C#N)c2[nH]nc(N)c2C#N)cc(OC)c1OC	-3	-5
Cc1ccc(O)c(N=Cc2cc3c(cc2[N+](=O)[O-])OCO3)c1	-3	99*
O=C1OC(c2cc(Cl)ccc2Cl)=N/C1=C\c1ccco1	86*	3
CC(=O)N1CCN(CC(=O)N2N=C(c3ccc(C)cc3)CC2c2ccc(C)cc2)CC1 (configuration not stated)	-11	71*
N#C/C(=C\c1ccccc1[N+](=O)[O-])c1nc(-c2ccc3c(c2)OCO3)cs1	-3	9
CCc1nnc(SCC(=O)Nc2ccccc2OC)nc1CC	-4	0
COc1ccc(C)cc1S(=O)(=O)n1nc(C)cc1C	-3	-21
Cc1cc(=S)oc2ccccc12	4	15
O=C1c2ccccc2C(=O)c2c1oc1c3c(ccc21)OCN(Cc1ccco1)C3	-5	93*
CCc1nc2nc(C)cc(N3CCN(c4ccc(C)cc4C)CC3)n2n1	-8	63*
Brc1ccc(-n2cc(-c3ccccc3)c3c(NCCN4CCOCC4)ncnc32)cc1	-4	16
O=S(=O)(c1ccc2nncn2c1)N(Cc1ccccc1Cl)c1ccccc1	-5	21
Cc1nnc(Sc2ccc(C=O)o2)s1	-1	25
O=C1CN(C(=O)CCC2CCCC2)C(c2ccc(F)cc2)c2cc(Br)ccc2N1 (configuration not stated)	-3	77*
COc1ccc(/C=C2\C(C)=C(C#N)c3nc(N)c(C#N)c(C)c32)cc1Br	-5	20
COc1ccc(-c2cc3nc4c(c(=O)n3[nH]2)CN(C(=O)NCc2cccc(F)c2)CC4)cc1	5	45
O=[N+]([O-])c1cccc(NC2OC(CO)C(O)C2O)c1 (configuration not stated)	-5	10
CS(=O)(=O)N(Cc1ccc(C(=O)Nc2ccc(F)cc2)cc1)c1ccccc1	50*	-5
O=S(=O)(c1cccn2cnnc12)N(Cc1ccc(F)cc1)c1ccc(F)cc1	25	32

Source: PubChem BioAssay
